Bioassay records deposited in PubChem by several laboratories.
Pyk2 oligo antag = Pyk2 (human) oligomerization antagonism; Q293 cells, Pyk2 FERM NanoBiT luminescence; active compounds read low; z-score (the deposit names both 25 µM and 10 µM); 0.83% of 99,000 active;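 active means Z-score of -3 or lower, scaled per plate to the spread of control and sample wells; inactive means z-score above -3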;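 further: negative z-score means lost luminescence so less FERM oligomerization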
PLK1 PBD inh = inhibitors of human Plk1 polo box domain binding | 0.13% of 97,000 active | inhibition, %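 (tested at about 20 µM)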 | P53350 | Plk1 PBD phosphopeptide binding, fluorescence polarization; in the data active means inhibition above about 34%, passing the limit was not always enough
sEH activator = increases human soluble epoxide hydrolase activity. 0.04% of 91,000 active. P34913. purified human sEH enzymatic activity, activator screen. activation, % at 2 µM; in the data active means activation above about 37%
Target sequence (P34913 whole entry, looked up): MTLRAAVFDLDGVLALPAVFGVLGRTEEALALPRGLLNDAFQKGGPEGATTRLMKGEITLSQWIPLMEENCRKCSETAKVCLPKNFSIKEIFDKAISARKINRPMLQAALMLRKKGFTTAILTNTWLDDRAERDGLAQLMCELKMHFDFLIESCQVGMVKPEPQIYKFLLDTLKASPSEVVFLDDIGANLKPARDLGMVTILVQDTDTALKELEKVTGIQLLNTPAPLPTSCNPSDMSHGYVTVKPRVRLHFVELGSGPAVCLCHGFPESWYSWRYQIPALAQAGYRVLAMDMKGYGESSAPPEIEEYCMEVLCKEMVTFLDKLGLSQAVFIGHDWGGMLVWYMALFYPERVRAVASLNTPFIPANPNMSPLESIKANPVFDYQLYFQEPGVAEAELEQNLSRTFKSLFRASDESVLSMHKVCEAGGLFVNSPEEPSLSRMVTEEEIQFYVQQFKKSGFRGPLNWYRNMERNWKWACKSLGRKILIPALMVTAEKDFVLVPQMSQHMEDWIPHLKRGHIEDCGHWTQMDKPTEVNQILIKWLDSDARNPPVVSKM
PLK1 inh = inhibitors of human PLK1 kinase. 0.53% of 97,000 active. recombinant PLK1 kinase, TR-FRET peptide phosphorylation. P53350. inhibition, % at 10 µM;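 active means inhibition of 50% or more in the single-concentration screen; inactive means inhibition below 50%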;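 further: 0% = DMSO max control and 100% = H-89 dihydrochloride min control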
sEH inhibitor = soluble epoxide hydrolase (human) inhibition. P34913. recombinant human sEH enzymatic activity assay. inhibition, % at 2 µM. 0.34% of 91,000 active. AID 707; in the data active means inhibition above about 80%
* marks the source's active call; other numbers are inactive results; nt = no result shown. Sampled rows, rich in hits. Any-hit rate of the full collection: about 1.6%.

SMILES	Pyk2 oligo antag	PLK1 PBD inh	sEH activator	PLK1 inh	sEH inhibitor
O=C(CN1CCOc2ccccc21)NC1CCCCCCC1	nt	23	-87	-14	86*
CC1(C)CC(=O)C2=C(C1)NCN(Cc1ccccc1)C2	0.27	-1	46*	-7	-43
Cc1ccc(C23CC4CC(CC(C(=O)N5CCOCC5)(C4)C2)C3)cc1	-0.96	-1	0	-4	-4
C[N+]12CCCCC1C(COC(=O)c1ccc3c(c1)OCO3)CCC2 (stereo unspecified)	-0.24	-14	-3	-9	5
COc1ccc(O)c(-c2[nH]ncc2C(=O)c2ccccc2)c1	-3.5*	18	-10	17	12
CCCCc1ccc(N2C(=O)[C@@H]3C(CC(N)=O)NC4(C(=O)Nc5ccc(F)cc54)[C@@H]3C2=O)cc1 (stereo partly specified)	-0.22	19	0	-6	0
Cc1ccccc1-n1c(SCc2c(C)noc2C)nnc1-c1c[nH]c2ccccc12	-3.5*	5	0	-14	-1
NS(=O)(=O)c1ccc(NCc2cc(Cl)ccc2OCc2ccccc2F)cc1	-1.4	-12	0	-14	1
CC(C)COC(=O)c1cc(=O)[nH]c2ccccc12	-0.94	-7	4	6	0
CCNC(=O)CSc1ncnc2sccc12	0.09	-9	-4	-5	6
N#CCCn1cc(/C=N/O)c(-c2ccc(Cl)cc2)n1	-3.5*	15	12	0	-12
Cc1[nH]c2ccccc2c1/C=N/Nc1ccc([N+](=O)[O-])cc1S(=O)(=O)Nc1ccc(Cl)cc1	-3.4*	8	1	-22	1
O=C(O)CCC(=O)N1CCc2cc(S(=O)(=O)N(CCc3ccccc3)Cc3ccccc3)ccc21	-1.1	-33	13	-2	-13
O=C(Nc1ccc(F)cc1)NC1CCCCC1	-0.05	-8	-77	-1	77
O=C(Cc1ccccc1)Nc1c2c(nn1-c1cccc(Cl)c1)CS(=O)(=O)C2	0.09	5	-5	66*	6
N#Cc1c(NC(=O)CCN2C(=O)c3ccccc3C2=O)oc(-c2ccccc2)c1-c1ccccc1	0.38	-11	-13	0	14
CCOc1ccc2nc(NC(=O)CN3CCC(n4nnc5cc(F)ccc54)CC3)sc2c1	-3.3*	-13	-5	2	3
Clc1ccc(C(c2nnnn2C2CCCC2)N2CCN(c3nc4ccccc4s3)CC2)cc1 (stereo unspecified)	-3.3*	-4	14	-15	-11
Cc1ccc(N(CC(=O)Nc2ccc3c(c2)OCCO3)S(=O)(=O)c2c(C)n[nH]c2C)cc1	-3.5*	-34	3	-6	0
COc1ccc(OC)c(NC(=O)CC(NCCC2=CCCCC2)C(=O)O)c1 (stereo unspecified)	nt	16	-5	-6	6
COc1ccc(C2C3=C(Nc4ncnn42)c2ccccc2CC3)cc1OC (stereo unspecified)	nt	-12	nt	-4	nt
CCC(c1nnnn1Cc1cccs1)N1CCN(c2nc3ccccc3s2)CC1 (stereo unspecified)	-2.7	nt	nt	nt	nt
CC1(C)CC(=O)C2=C(C1)OC(N)=C(C#N)C21CCN(Cc2ccccc2)CC1	0.48	nt	nt	nt	nt
COc1cccc(C(c2nnnn2Cc2ccccc2)N2CCN(C(=O)c3ccco3)CC2)c1OC (stereo unspecified)	-0.55	15	3	-11	-4
O=C(NCc1ccc2c(c1)OCO2)C1CCN(S(=O)(=O)N2CCOCC2)CC1	-0.27	nt	nt	nt	nt
SMILES	Pyk2 oligo antag	PLK1 PBD inh	sEH activator	PLK1 inh	sEH inhibitor
Cc1cc(C(=O)CSc2nc3ccccc3[nH]2)c(C)n1C	-0.12	8	-3	-5	4
O=C(Nc1ccc(-c2noc(CCc3ccccc3)n2)cc1)c1cccnc1	-3.3*	nt	nt	nt	nt
COCCN1CCn2c(nc3cc(NC(=O)NC4CCCCC4)ccc32)C1	0.12	-7	-76	-1	76
CCOc1ccc(Nc2ncnc3c2cnn3Cc2ccccc2)cc1	-3.1*	-4	nt	-8	nt
Clc1cccc(Nc2c3c(nc4ncnn24)CCC3)c1	1.5	-11	nt	54*	nt
O=C(CSc1nnc(C23CC4CC(CC(C4)C2)C3)o1)Nc1ccc(N2CCOCC2)c(Cl)c1	-3.3*	12	-58	-4	59
COc1ccc(S(=O)(=O)N(C)CC(=O)Nc2cccc(C(C)=O)c2)cc1Cl	0.05	3	9	-1	-6
O=C(CCCN1C(=O)c2ccccc2C1=O)Nc1ccc(S(=O)(=O)N2CCOCC2)cc1	1.5	-7	-71	-2	71
O=C(COC(=O)c1ccc(S(=O)(=O)NCc2ccco2)cc1)NC1CCCCCC1	0.1	-6	-90	-11	90*
CCC1=NNc2cccc3c(OC)ccc1c23	nt	-1	-9	68*	9
CCCC1C(C(=O)OCC)=C(C)NC(C)=C1C(=O)OCC	-3.1*	-15	2	-12	-2
O=C(NCCSCc1ccccc1)c1ccc(C2SCC(=O)N2Cc2ccccc2)cc1 (stereo unspecified)	-0.78	19	-43	-7	42
COc1cccc(NC(=O)c2nn(C)cc2Br)c1	0.17	-15	5	-4	1
Cc1ccc(C(c2nnnn2CC2CCCO2)N2CCN(c3cccc(C)c3C)CC2)cc1 (stereo unspecified)	-3.4*	-7	-3	-8	2
CCOC(=O)c1c(C=O)c(C)n(Cc2ccc(Cl)cc2)c1C	-3.2*	1	1	7	2
CC1(C)CC(=O)C2=C(C1)N=c1s/c(=C/c3ccc(F)c(F)c3)c(=O)n1C2c1ccc(F)cc1 (stereo unspecified)	-0.32	2	37*	-8	-33
N#Cc1c(C(F)(F)F)cc(-c2ccccc2Cl)[nH]c1=O	-1.5	5	nt	-5	nt
COc1cccc(C(c2nnnn2Cc2ccco2)N2CCN(c3cccc(C)c3C)CC2)c1OC (stereo unspecified)	-3.9*	-13	3	-12	-3
O=C(O)c1cnn(-c2ccccc2)c1-c1ccccc1	0.01	-12	8	-4	-6
COc1ccc(N(CC(=O)NC(C)(C)C)S(=O)(=O)c2ccccc2)cc1OC	0.06	-1	6	-14	-8
O=C(/C=C/c1cc2c(cc1Br)OCO2)NCc1ccc(F)cc1	-0.55	-21	-71	-2	72
COc1ccc(Nc2ncc(C(=O)N3CCC(C(N)=O)CC3)c3ccccc23)cc1	-0.2	-4	-7	-17	10
O=C(c1ccc(Cl)cc1)N1CCN(c2ccc([N+](=O)[O-])c(NCc3cccnc3)c2)CC1	-3.3*	29	2	1	-2
Cc1ccc(-n2nnnc2-c2cnc3ccc(Cl)cc3c2-c2ccccc2)cc1	-0.77	-26	11	-14	-14
CCOC(=O)c1c(-c2ccc(C)cc2)csc1NC(=O)c1cc2ccccc2oc1=O	nt	nt	nt	-3	nt
O=C1NC(c2ccccc2)=C(c2nc3ccccc3s2)C(c2ccccc2)N1 (stereo unspecified)	-3.6*	-2	-2	-19	4
CCSC1=C(C#N)C(c2ccc(F)cc2)CC(=O)N1 (stereo unspecified)	nt	-1	0	-8	-2
